FECH block – human FECH heme synthesis enzyme inhibition; calls only at 10 µM (by protocol); 20,000 compounds, 3.3% hits; P22830; purified FECH, Ni-mesoporphyrin absorbance 550 nm;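 active = enzyme reaction rate more than 3 SD below the solvent-only control wells on the same plate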;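 also: lower slope than DMSO wells means FECH inhibition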
Target sequence (P22830 whole entry, looked up): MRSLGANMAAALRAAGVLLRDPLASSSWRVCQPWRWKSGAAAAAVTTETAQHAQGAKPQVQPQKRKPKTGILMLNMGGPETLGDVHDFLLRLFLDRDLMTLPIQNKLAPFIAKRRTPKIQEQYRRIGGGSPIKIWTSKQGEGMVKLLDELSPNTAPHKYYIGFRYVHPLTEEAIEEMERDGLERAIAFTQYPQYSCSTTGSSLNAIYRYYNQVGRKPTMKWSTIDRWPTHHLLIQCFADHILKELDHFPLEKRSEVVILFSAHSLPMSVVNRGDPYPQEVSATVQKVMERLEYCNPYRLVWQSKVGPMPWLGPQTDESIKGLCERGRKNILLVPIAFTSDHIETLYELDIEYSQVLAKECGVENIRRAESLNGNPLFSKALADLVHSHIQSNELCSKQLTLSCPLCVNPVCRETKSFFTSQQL
Each line names hits and unclear results; the compound was inactive in the other large screens. The entries come from a sample that favours hits as a whole.

CCN(Cc1ccccc1Cl)C(=O)CCNC(=O)c1ccccc1F	none
CC(C)Cn1c(CNS(=O)(=O)c2ccc3c(c2)CCCC3)nc2cccnc21	none
CC(C)CNS(=O)(=O)c1ccc(N2C(=O)CCS2(=O)=O)cc1	none
Cc1nc(CN2CCN(C(=O)CSc3nnc(C)s3)CC2)no1	none
O=c1cc(CN2CCc3ccccc3C2)nc2nc(NCc3ccccc3)[nH]n12	none
Cc1ccc(CN2CCN(CC(=O)Nc3ccc(C)cc3)S2(=O)=O)cc1	none
CCCC1C=CCN1C(=O)c1cc(COc2ccc(C(C)=O)cc2)on1 (configuration not stated)	none
CC(=O)OCc1c(C)cc(C)c(CNCc2cnc(C)cn2)c1C	none
CCC1=C(c2ccc(OC)cc2)S(=O)(=O)N(CC(=O)Nc2ccc(F)cc2F)C1=O	none
CCc1nc(OCC(=O)NCc2cccc(OC)c2)c2c(-c3ccc(F)cc3)noc2n1	FECH block active
Cc1cccc(CN2CCCN(CC(=O)Nc3ccc(C)c(F)c3)S2(=O)=O)c1	none
Fc1ccc(-c2[nH]ncc2CNCC2(Cn3cccn3)CC2)cc1	none
O=C1CCS(=O)(=O)N1c1ccc(S(=O)(=O)NC2CC2)cc1	FECH block active
CCc1cc(C(C)NS(=O)(=O)NCc2ccccc2)on1 (configuration not stated)	none
Cc1cccc(C(C(=O)NCc2cnc(C)cn2)N(C)C)c1 (configuration not stated)	none
O=c1cc(CN2CCN(CCO)CC2)nc2nc(NCc3ccc(Cl)cc3)[nH]n12	none
CN(CC1COCCO1)C(=O)c1nccc2ccccc12 (configuration not stated)	FECH block active
Cc1ccc(F)c(C(=O)N2CCC(Cc3cccc(C(N)=O)c3)C2)c1Cl (configuration not stated)	none
COc1ccc(Cl)cc1NCc1cc(=O)n2[nH]c(NCc3ccc(F)cc3)nc2n1	none
Cc1cc(CNC(=O)c2cccc(NCc3ccc(F)cc3)c2)n[nH]1	none
COc1cccc(NC(=O)c2nc3ccccc3n(C)c2=O)c1	none
COc1ccc(N2C(=O)N(Cc3ccc(C(C)(C)C)cc3)c3ccccc3S2(=O)=O)cc1OC	none
CCCc1cc(C(=O)NCC2(O)CCNC2)ccn1 (configuration not stated)	none
CCCc1cc(CN(C)C(=O)c2ccc(=O)n(C)c2)[nH]n1	none
CC(C)(C)c1ccc(-c2nc3nc(CN4CCc5ccccc5C4)cc(=O)n3[nH]2)cc1	FECH block active
Cc1ccc(NCc2nc3nc4c(c(=O)n3[nH]2)CCC4)cc1Cl	FECH block active
COc1ccc(Nc2nc(N(C)CCO)nc3c2cnn3-c2ccccc2)cc1	none
Cc1cc(C)c(S(=O)(=O)NCc2nc3cccnc3n2C2CCCCC2)cc1C	none
CCCNC(=O)c1ccc(Cn2c(=O)c3cc(OC)c(OC)cc3n(CC(=O)NC(C)CC)c2=O)cc1 (configuration not stated)	none
Cc1ccc(NCc2nc3nc4c(c(=O)n3[nH]2)CCC4)c(C)c1	FECH block active
Cc1ccc(N2C(=O)CCS2(=O)=O)cc1S(=O)(=O)Nc1ccccc1Br	none
CCOc1ccccc1NC(=O)Nc1ccc(Sc2c(CC)c(C)nc3ncnn23)cc1	none
CCOc1ccccc1NC(=O)CN1c2ccc(C(C)C)cc2-c2ccccc2S1(=O)=O	FECH block active
CCN(CC)Cc1cnc2c(C(=O)N3CCc4sccc4C3)cnn2c1	none
O=C(CN1CCCN(Cc2ccccc2Cl)S1(=O)=O)Nc1cc(F)ccc1F	none
CCN(CC)C1CCN(C(=O)CCC(=O)NC2CCCCCCC2)C1 (configuration not stated)	FECH block active
CN(CCC1CCOCC1)C(=O)CSCc1ccccc1Cl	none
Cc1ccc(-c2nc(C)cc(OCC(=O)Nc3ccc(C)c(F)c3)n2)cc1	FECH block active
CCc1nc(OCC(=O)NCc2ccc(C)cc2)c2c(-c3ccc(F)cc3)noc2n1	none
Cc1cc(Nc2ccccc2)nc(Nc2ccc(NC(=O)c3ccc(Cl)cc3)cc2)n1	none
CCOc1ccc(-c2nc(CSc3nc(-c4ccccc4)cc(=O)[nH]3)c(C)o2)cc1OC	none
CCOC(=O)c1ccccc1NC(=O)NCCc1nc2cccnc2n1-c1ccccc1	none
CN(CCNC(=O)C1CCN(c2ncnc3c2nc2n3CCCCC2)CC1)Cc1ccccc1	FECH block active
CCOc1ccccc1NC(=O)c1cc(-c2ccc(OC)c(S(N)(=O)=O)c2)n[nH]1	none
CC1CCCCN1CCNC(=O)CN1C(=O)C2CCCCN2c2ccc(S(=O)(=O)N(C)C)cc21 (configuration not stated)	none
CC(C)C(=O)Nc1nc2n(n1)C(c1ccc(F)cc1)C=C(c1ccc(Cl)cc1)N2 (configuration not stated)	none
CN1CCCC1CCNC(=O)CCC(=O)NC1CCCC1 (configuration not stated)	none
Nc1ccc(S(=O)(=O)N2CCOCC2)cc1S(N)(=O)=O	FECH block active
COc1ccc(C(=O)Nc2ccc(Nc3nc(C)cc(Nc4ccc(C)cc4)n3)cc2)cc1	none
Cc1cccc(NCc2cc(=O)n3[nH]c(NCc4ccccc4)nc3n2)c1C	none
CCc1ccc(-n2c(CN3CCN(S(=O)(=O)c4ccc(C)c(C)c4)CC3)nc3cccnc32)cc1	none
Cc1ccc(-c2cccc(CN3CC(c4ccccn4)C3)c2)o1	none
O=C(NCC1(Cn2cccn2)CC1)c1c(O)cccc1O	none
Cc1cc(C)n2nc(N(Cc3ccccc3C)S(=O)(=O)c3ccc(Cl)cc3)nc2n1	none
O=C(Nc1ccc(Cl)cc1)C1CCN(c2ncnc3c2nc2n3CCCCC2)CC1	none
O=C(Nc1ccnn1C1CCN(CCC2CCOC2)CC1)c1ccccc1 (configuration not stated)	none
COc1c(F)cc(-c2cc(NCCO)nc3[nH]ccc23)cc1F	none
O=C(CCC(=O)N1CCCCC1c1cccnc1)NC1CCCCCCC1 (configuration not stated)	none
CCc1cccc(C)c1NS(=O)(=O)c1cc(C(=O)N2CCCC2)cs1	none
O=C(NCCCN1CCCC1)C1CCN(c2ccc(-c3ccc(F)cc3)nn2)CC1	none
COc1ccc(CNS(=O)(=O)c2cc(N3C(=O)CCS3(=O)=O)ccc2OC)cc1OC	none
CCC(C)NC(=O)Cn1c(=O)n(Cc2ccc(C(=O)NC)cc2)c(=O)c2cc(OC)c(OC)cc21 (configuration not stated)	FECH block active
Cc1cccc(NS(=O)(=O)c2cc(N3C(=O)CCS3(=O)=O)ccc2C)c1	none
CC(C)NC(=O)C1CCC(Cn2c(=O)c3sccc3n(CC(N)=O)c2=O)CC1 (configuration not stated)	none
Cc1ccccc1NCc1cc(=O)n2[nH]c(-c3ccc(C(C)(C)C)cc3)nc2n1	FECH block active
COc1ncc(C(=O)N2CCCN(Cc3cccs3)CC2)cn1	none
CCN(Cc1ccccc1)c1cc2n(c(=O)n1)CCc1cc(OC)c(OC)cc1-2	none
CCn1c(C)cc(C(=O)NCc2ccccc2-n2ccnc2)c1C	none
CCc1c(C)nc2ncnn2c1Sc1ccc(NC(=O)Nc2ccc(C)cc2C)cc1	none
CC(C)(C)c1ccc(-c2nc3nc(CNc4ccc(Cl)cc4)cc(=O)n3[nH]2)cc1	none
O=C1CCS(=O)(=O)N1c1ccc(S(=O)(=O)NC2CCCCC2)cc1	none
Cc1ccc(CN2CCCN(CC(=O)Nc3ccc(C)cc3)S2(=O)=O)cc1	FECH block active
NS(=O)(=O)c1ccc(CCNC(=O)CN2CCSc3ccccc32)cc1	none
Cc1cccn2c(CC(=O)NCCc3csc(-c4ccncc4)n3)cnc12	none
CCOc1ccc(S(=O)(=O)NCCn2c(C(F)(F)F)nc3cccnc32)cc1	FECH block active
CN(C)CC(=O)Nc1ccc(C(=O)Nc2cnc3n2CCCC3)cc1	none
O=C1N(Cc2ccc(F)c(F)c2)CCCC1(O)CNCCc1cnccn1 (configuration not stated)	none
CC(C)(C)c1ccc(-c2nc3nc(CN4CCN(c5ccccc5)CC4)cc(=O)n3[nH]2)cc1	none
